Results on 40 sequences are retold here after the OligoGym collection.
Note: reference of the scale not given here.

The target in the first assay is ZNF135. Description: pooled miR-30 sensor sort-seq; sequence = guide strand. As to conditions: shRNA.
Take TAGAACTGACAGTTTGACTTTG: the sensor-assay potency score (higher = more potent) was -0.0496.

Take TCTCATTTCTGGAACACTCTGC: the sensor-assay potency score (higher = more potent) came out at 0.253.

As to TTAGAACTGACAGTTTGACTTT, the sensor-assay potency score (higher = more potent) is -0.0207.

In the case of TTCTTCAGAGATGCCTTGCTTT, the sensor-assay potency score (higher = more potent) is -0.404.

On to TTTCTCATGTGTATGATTGGGT, for which the sensor-assay potency score (higher = more potent) stood at 0.467.

A further assay deals with ZNF146. The assay is described as above. As to conditions: shRNA.
Sequence TTACATTCGAAAAGCTTCTCGC came in with a sensor-assay potency score (higher = more potent) of -0.0579.

In the case of TCCACAAACATTGCATTCGTAA, the sensor-assay potency score (higher = more potent) was -1.11.

For TTAAAGTTAACCTCATTCGTGG, the sensor-assay potency score (higher = more potent) stood at 0.427.

The sequence TTGAGAACTGAGAGAAAGCTTT gave a sensor-assay potency score (higher = more potent) of -0.35.

TTTTATGAGGTACTTCTTCTGG came in with a sensor-assay potency score (higher = more potent) of -0.457.

TTGGATTTGCCACTGAAGGTTT registered a sensor-assay potency score (higher = more potent) of -0.469.

The sequence TTCCACAAACATTGCATTCGTA returned a sensor-assay potency score (higher = more potent) of 0.428.

The sequence TTTCTAATGAAAGCTTTCCCAC had a sensor-assay potency score (higher = more potent) of -1.05.

In turn, ATGTTTAATGACATACTGCTTT had a sensor-assay potency score (higher = more potent) of -0.84.

In the case of TTAACCTCATTCGTGGTGCTTT, the sensor-assay potency score (higher = more potent) is -0.543.

TTTATCACCTGAATGAATCCTC returned a sensor-assay potency score (higher = more potent) of 0.519.

The sequence TTTATGAGGTACTTCTTCTGGC yielded a sensor-assay potency score (higher = more potent) of 0.438.

The next assay deals with ZNF160. Described as above. As to conditions: shRNA.
Sequence TTACCTATTACTCTCCTCCCAC came in with a sensor-assay potency score (higher = more potent) of -0.496.

Sequence TTTCTTGCTATTTTCACACAGC showed a sensor-assay potency score (higher = more potent) of -0.0844.

Consider TTTTGAGTGAAGCTCTTGCCAC, for which the sensor-assay potency score (higher = more potent) is -0.929.

As for TTCTATGTCTCTTCTGTCGCGT, the sensor-assay potency score (higher = more potent) is 0.15.

In turn, TGAATTTTGAGTGAAAACCTTG yielded a sensor-assay potency score (higher = more potent) of -0.306.

In turn, TCTATGTCTCTTCTGTCGCGTT displayed a sensor-assay potency score (higher = more potent) of -0.213.

TATGTTTACATGATGTCTCTTG: the sensor-assay potency score (higher = more potent) was determined as 0.273.

Consider TTGATCTCTTTTACCTTCTTTC, for which the sensor-assay potency score (higher = more potent) was -0.844.

TGTCTTTCCAACACCACTGTGT displayed a sensor-assay potency score (higher = more potent) of 0.215.

With TTCTGTACTGCTCTTCTCTTTT, the sensor-assay potency score (higher = more potent) was -0.536.

In turn, TAGGCTTGAACGAACACTGAAG had a sensor-assay potency score (higher = more potent) of -0.806.

In turn, TAAACAACAGGTATTGCTCTTT gave a sensor-assay potency score (higher = more potent) of 0.3.

For a further assay, the target named is ZNF169. The description is as above. As to conditions: shRNA.
For TAAGGTGTGACTTCTGGCCAAG, the sensor-assay potency score (higher = more potent) is -0.969.

The sequence TAGCGCATATTGTCTGAGGAGC returned a sensor-assay potency score (higher = more potent) of -1.15.

TTCAACATTGTGTCTGACCCCC displayed a sensor-assay potency score (higher = more potent) of 0.288.

The sequence TTCGTCGCCTTGCTCCAGCTGT came in with a sensor-assay potency score (higher = more potent) of -0.551.

Sequence TAGAAGGAGGGCTATCTTCTGG yielded a sensor-assay potency score (higher = more potent) of -0.694.

Consider TTTTTCACTAGAGCATCTTGGA, for which the sensor-assay potency score (higher = more potent) was determined as 0.14.

In turn, TATTGTCTGAGGAGCTGCGAGC registered a sensor-assay potency score (higher = more potent) of -1.19.

For the sequence TTGATAAGGTCTGATCTCTGGC, the sensor-assay potency score (higher = more potent) amounted to 0.151.

In the case of ATATTGTCTGAGGAGCTGCGAG, the sensor-assay potency score (higher = more potent) was -1.34.

With TTTCACTAGAGCATCTTGGAGC, the sensor-assay potency score (higher = more potent) is -0.176.

Sequence TTTCTTAATGAGCTGTCGGGGC showed a sensor-assay potency score (higher = more potent) of -0.62.
